Inconclusive results are not listed. Calls of active or inactive are those of the source. The call rests on the fitted dose curve; in most records, active means well fitted cell-killing curve with a large enough effect; inconclusive means small, poorly fitted or top-dose-only effect, or effect the other way; inactive means flat fitted curve, though single readings scatter.
Test system: Tov-21-G
Test: Primary qHTS to identify gynecologic anti-cancer compounds using libraries of approved drugs and bioactive compounds (AID 1345084); further: nearly all actives have a fitted effect of over 55% in size
Settings: Gynecologic cancer cell panel viability, ATPlite luminescence, 48 h; series mostly up to 57.5 µM; activity change, negative = cytotoxicity: at the top concentration
Summary of the method: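 Cytotoxicity screen measuring ATP content by luciferase luminescence. Each compound is applied at five concentrations for 48 h at 37 C with 5% CO2.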
On the % scale 0 is the no-effect control and ±100 the full control effect; potency means the concentration at half of the fitted maximal effect.

SMILES	activity change, negative = cytotoxicity	Potency
CC(=O)OC1CC(O)C(C)(C)C2CC(OC(C)=O)C3(C)C(CCC4(C)C(c5ccoc5)C(=O)C5OC543)C12C (stereo unspecified)	-1.85% [at 25.3 µM] (inactive)	–
COc1cc(C(=O)O[C@H]2[C@@H]3C=CO[C@@H](O[C@@H]4O[C@H](CO)[C@@H](O)[C@H](O)[C@H]4O)[C@@H]3[C@@]3(CO)O[C@@H]23)ccc1O	1.29% [at 25.3 µM] (inactive)	–
CCOc1ccccc1-n1c(C(C)N2CCN(C(=O)COc3ccc(Cl)cc3)CC2)nc2ccccc2c1=O (stereo unspecified)	–	6310 nM (active)
COc1c(C(C)C)cc2c(c1O)[C@@]1(C(=O)O)CCCC(C)(C)C1CC2 (stereo partly specified)	-15% [at 38.5 µM] (inactive)	–
CCc1[nH]c2ccc(OC)cc2c1CCN(C)C	4.05% (inactive)	–
COC(=O)C1(C)CCC(=O)C2(C)c3c(O)cc(C(C)C)cc3C(O)C(OC(C)=O)C12 (stereo unspecified)	-0.462% [at 25.3 µM] (inactive)	–
CN1[C@H]2C[C@H](OC(=O)[C@H](CO)c3ccccc3)C[C@@H]1[C@@H](O)C2	11.1% (inactive)	–
CC(C)(O)[C@H]1O[C@H]2CC[C@@]3(C)[C@@](O)(CC[C@H]4Cc5c([nH]c6ccccc56)[C@@]43C)C2=CC1=O	3.65% [at 25.3 µM] (inactive)	–
CC1C/C=C/C(O)C(O)CC/C=C/c2cc(O)cc(O)c2C(=O)O1 (stereo unspecified)	6.09% [at 38.5 µM] (inactive)	–
COC1CC(OC2CCC3(C)C(=CCC4C3CCC3(C)C(C(C)OC5OC(COC6OC(CO)C(O)C(O)C6O)C(O)C(O)C5O)CCC43O)C2)OC(C)C1OC1OC(C)C(O)C(OC)C1O (stereo unspecified)	6.16% [at 11.6 µM] (inactive)	–
C1=C2CCCN[C@H]2[C@@H]2C[C@H]1[C@H]1CCCCN1C2	0.215% (inactive)	–
C[C@H]1O[C@@H](O[C@H]2C[C@@H](O)[C@]3(CO)C4C(CC[C@]3(O)C2)[C@@]2(O)CC[C@H](C3=CC(=O)OC3)[C@@]2(C)C[C@H]4O)[C@@H](O)[C@@H](O)[C@H]1O (stereo partly specified)	–	178 nM (active)
CCN1C[C@]2(OC(=O)c3ccccc3NC(C)=O)CC[C@H](OC)[C@@]34[C@@H]2C[C@@H]([C@@H]13)[C@@]1(O)C[C@H](OC)[C@H]2C[C@@H]4[C@]1(O)[C@H]2OC	16.7% (inactive)	–
COCC1OC(=O)c2coc3c2C1(C)C1=C(C3=O)C2CCC(=O)C2(C)CC1O (stereo unspecified)	1.87% [at 38.5 µM] (inactive)	–
Oc1ccc2c3c1O[C@H]1[C@H](N(CCCl)CCCl)CC[C@@]4(O)[C@@H](C2)N(CC2CC2)CC[C@]314	6.96% [at 11.6 µM] (inactive)	–
COC(=O)C1(C)CCC(O)C2(C)c3c(O)cc(C(C)C)cc3C(O)C(OC(C)=O)C12 (stereo unspecified)	-1.27% [at 25.3 µM] (inactive)	–
CC(C)=C1CC[C@]23CO[C@H](C2)[C@@](O)(C(=O)O)CCC13 (stereo partly specified)	0.157% (inactive)	–
COC(=O)N1CCN(C(=O)Cc2ccc(Cl)c(Cl)c2)[C@@H](CN2CCCC2)C1	0.919% (inactive)	–

SMILES	activity change, negative = cytotoxicity	Potency
COC1CC(OC2CCC3(C=O)C(CCC4C3CCC3(C)C(C5=CC(=O)OC5)CCC43O)C2)OC(C)C1OC1OC(CO)C(O)C(O)C1O (stereo unspecified)	–	199 nM (active)
CCCCCOc1cc2c(cc1-c1cc(/C=C/C(=O)O)ccc1O)C(C)(C)CCC2(C)C	4.2% (inactive)	–
CC(=O)OC12C(O)C(C)C3(O)C4C=C(C)C(=O)C4CC(CO)=CC3C1C2(C)C (stereo unspecified)	6.2% [at 25.3 µM] (inactive)	–
CN1CCC[C@@H]1Cc1c[nH]c2ccc(Nc3ncccc3[N+](=O)[O-])cc12	-12.6% (inactive)	–
CN(C)CCc1c[nH]c2ccc(CN3CCN(C)S3(=O)=O)cc12	8.08% (inactive)	–
CN1C(=O)c2ccccc2NC(=O)C1Cc1ccccc1 (stereo unspecified)	6.95% (inactive)	–
C/C=C(\C)C(=O)OC1CC2C(C)(C)OC(=O)CC(OC(C)=O)C2(C)C2CC(OC(=O)C(C)C)C3(C)C(c4ccoc4)CC4OC43C12C (stereo unspecified)	-1.64% [at 25.3 µM] (inactive)	–
C[C@]12CC[C@H]3[C@@H]([C@H](O)CC4=CC(=O)CC[C@@]43C)[C@@H]1CC[C@@H]2O	8.96% (inactive)	–
COc1ccccc1CN[C@H]1C2CCN(CC2)[C@H]1C(c1ccccc1)c1ccccc1	3% (inactive)	–
C=C1[C@@H]2CC[C@@]3(C)[C@H](c4ccoc4)OC(=O)C[C@]13O[C@H]1CC(=O)C(C)(C)[C@H](C(OC(C)=O)C(=O)OC)[C@]12C (stereo partly specified)	-0.369% [at 25.3 µM] (inactive)	–
C=CC(C)(O)CC/C=C(\C)C(=O)O[C@H]1[C@H](O)[C@@H](CO)O[C@@H](OC(=O)[C@]23CCC(C)(C)CC2C2=CCC4[C@@]5(C)CC[C@H](O[C@@H]6O[C@H](CO[C@@H]7OC[C@H](O)[C@H](O)[C@H]7O[C@@H]7OC[C@@H](O)[C@H](O)[C@H]7O)[C@@H](O)[C@H](O)[C@H]6O)C(C)(C)C5CC[C@@]4(C)[C@]2(C)CC3)[C@@H]1OC1OC(C)C(O[C@@H]2OC[C@@H](O)[C@H](O[C@@H]3OC[C@@H](O)[C@H](O)[C@H]3O)[C@H]2O)C(O)C1O (stereo partly specified)	5.83% [at 6.55 µM] (inactive)	–
Cc1cn(C[C@H](N)C(=O)O)c(=O)n(Cc2cc(-c3ccccc3)sc2C(=O)O)c1=O	11.9% (inactive)	–
CCc1c(C(=O)C(N)=O)c2c(OCC(=O)OC)cccc2n1Cc1ccccc1	-0.606% (inactive)	–
N#CC(OC1OC(COC2OC(CO)C(O)C(O)C2O)C(O)C(O)C1O)c1ccccc1 (stereo unspecified)	-0.704% [at 25.3 µM] (inactive)	–
CC(=O)OC1CC(O)C2(C)C(CC(OC(C)=O)C3(C)C2CCC2(C)C(c4ccoc4)C(=O)C4OC423)C1(C)C (stereo unspecified)	2.16% [at 25.3 µM] (inactive)	–
CCC(C)(OC(C)=O)C(=O)O[C@H]1[C@H](OC(C)=O)C[C@@H]2[C@@](C)([C@@H]3C[C@H]4C=CO[C@H]4O3)[C@H](C)C[C@H](OC(C)=O)[C@@]2(COC(C)=O)[C@@]12CO2 (stereo partly specified)	-0.877% [at 25.3 µM] (inactive)	–
C[C@@H]1C(=O)O[C@H]2[C@H](O)[C@@]34[C@@H]5OC(=O)[C@@]3(O[C@@H]3OC(=O)[C@@H](O)[C@@]34[C@H](C(C)(C)C)[C@H]5O)[C@@]12O	4.04% [at 25.3 µM] (inactive)	–
C[C@@]12C[C@@H](c3ccoc3)OC(=O)C1CC[C@]1(C)[C@H]2[C@H]2C=C[C@]1(O)C(=O)O2 (stereo partly specified)	3.29% [at 38.5 µM] (inactive)	–

Reference: PubChem BioAssay (NCATS)
